Inconclusive results are not listed. Activity calls are given as the source filed them. Calls follow the shape of the dose curve; as a rule, active = well fitted inhibition curve with a large enough effect; inconclusive = small, poorly fitted or top-dose-only effect; inactive = flat fitted curve, though single readings scatter.

Experiment in all cases: qHTS profiling for inhibitors of Plasmodium falciparum proliferation (AID 504749); also: nearly all actives have a fitted effect of over 60% in size
Common to all, as to settings: P. falciparum in erythrocytes, SYBR Green DNA, 72 h; series mostly up to 28.7 µM
On the technique in general: In qHTS, concentration-response curves come from the screen itself.

One assay concerns CP335. The procedure, abridged:
(§1)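 Readout was DNA-dye fluorescence from lysed cultures, ex 485/em 535 nm. Parasitized red cells had grown 72 h with compound; data scaled between 0.29 uM artemisinin and DMSO wells and corrected using vehicle-only plates.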

A further assay deals with DFO2036. The method in brief: as §1
The subject of a further assay is DIV14. The method in brief:
as §1

The test system of another assay is DIV17. The method in brief: as §1
The subject of the next assay is DIV30. The procedure, abridged: as §1
For the next assay, the system named is Dd2. The method in brief: as §1
The next assay concerns ECU. The method in brief:
as §1

A further assay concerns FAB9. The procedure, abridged: as §1
The subject of the next assay is GB4. The method in brief:
as §1

Another assay deals with HB3. The procedure, abridged: as §1
The subject of the next assay is ICS. The procedure, abridged:
as §1

Another assay concerns JCK. The procedure, abridged:
as §1

The subject of another assay is N140. The procedure, abridged: as §1
The test system of the next assay is P93_24. The procedure, abridged:
as §1

Another assay deals with P94_40. The procedure, abridged: as §1
The subject of a further assay is PC15. The procedure, abridged: as §1
For a further assay, the system named is PC26. The procedure, abridged:
as §1

In a further assay the test system is PC49. The method in brief: as §1
In a further assay the test system is SC27B. The procedure, abridged:
as §1

Another assay has as its system PAD. The method in brief: as §1
Potency is read from the fitted curve at half-maximal effect.

Consider `Cn1c(=O)c2[nH]cnc2n(C)c1=O`, for which the Potency result with CP335, with DFO2036, with DIV14, with DIV17, in the assay with DIV30 and with Dd2 was “inactive” throughout. Also, the Potency entry with ECU, in the assay on FAB9, in the assay on GB4, in the assay on HB3, with ICS and in the assay on JCK was “inactive” each time. The Potency result in the assay with N140, in the assay on P93_24, with P94_40, in the assay on PC15, in the assay on PC26 and with PC49 was “inactive” in each case. Further, the Potency result with SC27B was “inactive”.
In the case of `CN(C)c1nc(N(C)C)nc(N(C)C)n1`, the Potency entry with CP335, in the assay on DFO2036, in the assay with DIV14, in the assay with DIV17, in the assay on DIV30 and with Dd2 was “inactive” throughout. Besides, the Potency result with ECU, in the assay with FAB9, in the assay on GB4, in the assay with HB3, in the assay with ICS and in the assay with JCK was “inactive” each time. Also, the Potency entry with N140, in the assay with P93_24, in the assay on P94_40, in the assay on PAD, in the assay with PC15 and with PC26 was “inactive” in each case. The Potency result in the assay with PC49 and in the assay on SC27B was “inactive” in each case.
`Cc1ccc(C(=O)Nc2ccc(S(=O)(=O)O)c3cc(S(=O)(=O)O)cc(S(=O)(=O)O)c23)cc1NC(=O)c1cccc(NC(=O)Nc2cccc(C(=O)Nc3cc(C(=O)Nc4ccc(S(=O)(=O)O)c5cc(S(=O)(=O)O)cc(S(=O)(=O)O)c45)ccc3C)c2)c1`: the Potency result with CP335, with DFO2036, with DIV14, with DIV17, in the assay with DIV30 and in the assay with Dd2 was “inactive” in each case. Besides, the Potency result with ECU, with FAB9, in the assay on GB4, in the assay on HB3, with ICS and in the assay on JCK was “inactive” in each case. For the same molecule, the Potency entry in the assay on N140, in the assay on P93_24, in the assay with P94_40, in the assay with PAD, with PC15 and in the assay with PC26 was “inactive” each time. The Potency result in the assay with PC49 and with SC27B was “inactive” throughout.
Turning to `CN1C(C(=O)Nc2ccccn2)=C(O)c2ccccc2S1(=O)=O`, the Potency entry in the assay on CP335, in the assay on DFO2036, in the assay with DIV14, in the assay on DIV17, in the assay with DIV30 and in the assay on Dd2 was “inactive” each time. Besides, the Potency entry in the assay with ECU, with FAB9, in the assay with GB4, in the assay on HB3, in the assay with ICS and in the assay on JCK was “inactive” each time. In addition, the Potency result in the assay on N140, in the assay on P93_24, in the assay on P94_40, in the assay with PAD, in the assay with PC15 and with PC26 was “inactive” throughout. Besides, the Potency entry in the assay with PC49 and in the assay on SC27B was “inactive” in each case.
Turning to `Clc1ccc2nsnc2c1NC1=NCCN1`, the Potency entry in the assay on CP335, in the assay on DFO2036, in the assay on DIV14, with DIV17, with DIV30 and in the assay with Dd2 was “inactive” in each case. In addition, the Potency result in the assay on ECU, in the assay with FAB9, in the assay with GB4, in the assay with HB3, in the assay with ICS and in the assay with JCK was “inactive” each time. The Potency entry with N140, in the assay on P93_24, with P94_40, in the assay with PAD, in the assay on PC15 and with PC26 was “inactive” in each case. The Potency result with PC49 and in the assay on SC27B was “inactive” throughout.
`Cn1c(=O)c2c(ncn2C)n(C)c1=O`: the Potency result in the assay with CP335, in the assay on DFO2036, in the assay on DIV14, in the assay with DIV17, with DIV30 and in the assay on Dd2 was “inactive” throughout. For the same molecule, the Potency entry in the assay on ECU, in the assay with FAB9, with GB4, with HB3, in the assay with ICS and in the assay on JCK was “inactive” throughout. The Potency entry with N140, in the assay on P93_24, with P94_40, in the assay with PAD, with PC15 and in the assay on PC26 was “inactive” each time. The Potency result in the assay with PC49 and with SC27B was “inactive” throughout.
As to `Cc1cn([C@H]2C[C@H](N=[N+]=[N-])[C@@H](CO)O2)c(=O)[nH]c1=O`, the Potency result in the assay with CP335, in the assay on DFO2036, in the assay with DIV14, in the assay with DIV17, in the assay on DIV30 and with Dd2 was “inactive” in each case. Further, the Potency entry with ECU, in the assay with FAB9, with GB4, in the assay on HB3, in the assay with ICS and with JCK was “inactive” in each case. The Potency result in the assay with N140, in the assay on P93_24, in the assay with P94_40, with PAD, with PC15 and with PC26 was “inactive” in each case. In addition, the Potency result in the assay with PC49 and with SC27B was “inactive” each time.
As for `COc1ccc2[nH]cc(CCNC(C)=O)c2c1`, the Potency result in the assay on CP335, with DFO2036, in the assay on DIV14, with DIV17, in the assay on DIV30 and in the assay with Dd2 was “inactive” throughout. The Potency result with ECU, in the assay on FAB9, in the assay on GB4, in the assay on HB3, in the assay with ICS and with JCK was “inactive” throughout. Further, the Potency entry in the assay on N140, in the assay with P93_24, in the assay on P94_40, with PAD, with PC15 and in the assay on PC26 was “inactive” in each case. Besides, the Potency result in the assay with PC49 and in the assay on SC27B was “inactive” each time.
For `Clc1ccccc1C(c1ccccc1)(c1ccccc1)n1ccnc1`, the Potency in the assay on CP335 was 1280 nM (active); in the assay with DFO2036, 708 nM (active); in the assay with DIV14, 455 nM (active); in the assay on DIV17 it was 287 nM (active); in the assay on DIV30 it was 228 nM (active); in the assay with Dd2, 708 nM (active). The Potency was 158 nM (active) with ECU; 1780 nM (active) with FAB9; 809 nM (active) in the assay with GB4; 501 nM (active) with HB3; 126 nM (active) with ICS; 708 nM (active) with JCK. Besides, the Potency in the assay with N140 was 224 nM (active); in the assay on P93_24, 126 nM (active); with P94_40, 631 nM (active); with PAD, 355 nM (active); with PC15 it was 1000 nM (active); in the assay with PC26 it was 572 nM (active). In addition, the results for the Potency with PC49 and in the assay on SC27B were 1000 nM (active) and 398 nM (active), respectively.
In the case of `CC(CCc1ccc(O)cc1)NCCc1ccc(O)c(O)c1` (configuration not stated), the Potency result with CP335, in the assay on DFO2036, with DIV14, with DIV17, in the assay with DIV30 and in the assay on ECU was “inactive” each time. Also, the Potency entry in the assay on FAB9, in the assay with GB4, in the assay with HB3, with ICS, with JCK and in the assay with N140 was “inactive” each time. Besides, the Potency entry in the assay with P93_24, with P94_40, in the assay on PAD, in the assay on PC26, with PC49 and in the assay on SC27B was “inactive” throughout.
With `NCCCCCC(=O)O`, the Potency result in the assay on CP335, with DFO2036, in the assay with DIV14, in the assay on DIV17, with DIV30 and in the assay on Dd2 was “inactive” each time. The Potency entry with ECU, with FAB9, in the assay on GB4, in the assay on HB3, in the assay with ICS and in the assay with JCK was “inactive” each time. Further, the Potency entry with N140, in the assay with P93_24, with P94_40, in the assay with PAD, in the assay on PC15 and in the assay on PC26 was “inactive” each time. For the same molecule, the Potency result in the assay with PC49 and in the assay on SC27B was “inactive” in each case.
With `N[C@@H](Cc1c[nH]c2ccc(O)cc12)C(=O)O`, the Potency result in the assay with CP335, in the assay on DFO2036, in the assay with DIV14, in the assay with DIV17, in the assay on DIV30 and in the assay with Dd2 was “inactive” each time. The Potency entry in the assay with ECU, in the assay on FAB9, in the assay on GB4, in the assay on HB3, with ICS and with JCK was “inactive” throughout. In addition, the Potency result with N140, in the assay on P93_24, in the assay on P94_40, with PAD, in the assay with PC15 and in the assay with PC26 was “inactive” throughout. In addition, the Potency result in the assay with PC49 and with SC27B was “inactive” throughout.
In the case of `Cc1cnc(C(=O)NCCc2ccc(S(=O)(=O)NC(=O)NC3CCCCC3)cc2)cn1`, the Potency result in the assay with CP335, in the assay with DFO2036, in the assay with DIV14, in the assay on DIV17, with DIV30 and with Dd2 was “inactive” each time. In addition, the Potency entry in the assay on ECU, in the assay on FAB9, in the assay with GB4, in the assay with HB3, in the assay on ICS and with JCK was “inactive” each time. Further, the Potency result in the assay on N140, with P93_24, with P94_40, in the assay with PAD, in the assay on PC15 and in the assay with PC26 was “inactive” in each case. For the same molecule, the Potency result in the assay on PC49 and in the assay with SC27B was “inactive” throughout.

The record behind these values is PubChem BioAssay (NCATS).
